Many of the other results were omitted from the sample, so hits are more common in it than they were.
ROC1-CUL1 inh: inhibitors of human ROC1-CUL1 ubiquitin ligase activity; E3 ubiquitin-protein ligase RBX1 (Homo sapiens) + Cullin-1 (Homo sapiens), P62877+Q13616; in vitro K48 di-Ub FRET, acceptor:donor ratio, 45 min; inhibition, % at 10 µM; 140,000 tested, 0.6% active; in the data active = inhibition above about 25%
Target sequence (P62877 whole entry, looked up): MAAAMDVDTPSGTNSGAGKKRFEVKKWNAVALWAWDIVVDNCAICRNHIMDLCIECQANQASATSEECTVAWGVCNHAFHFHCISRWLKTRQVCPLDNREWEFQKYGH
Target sequence (Q13616 whole entry, looked up): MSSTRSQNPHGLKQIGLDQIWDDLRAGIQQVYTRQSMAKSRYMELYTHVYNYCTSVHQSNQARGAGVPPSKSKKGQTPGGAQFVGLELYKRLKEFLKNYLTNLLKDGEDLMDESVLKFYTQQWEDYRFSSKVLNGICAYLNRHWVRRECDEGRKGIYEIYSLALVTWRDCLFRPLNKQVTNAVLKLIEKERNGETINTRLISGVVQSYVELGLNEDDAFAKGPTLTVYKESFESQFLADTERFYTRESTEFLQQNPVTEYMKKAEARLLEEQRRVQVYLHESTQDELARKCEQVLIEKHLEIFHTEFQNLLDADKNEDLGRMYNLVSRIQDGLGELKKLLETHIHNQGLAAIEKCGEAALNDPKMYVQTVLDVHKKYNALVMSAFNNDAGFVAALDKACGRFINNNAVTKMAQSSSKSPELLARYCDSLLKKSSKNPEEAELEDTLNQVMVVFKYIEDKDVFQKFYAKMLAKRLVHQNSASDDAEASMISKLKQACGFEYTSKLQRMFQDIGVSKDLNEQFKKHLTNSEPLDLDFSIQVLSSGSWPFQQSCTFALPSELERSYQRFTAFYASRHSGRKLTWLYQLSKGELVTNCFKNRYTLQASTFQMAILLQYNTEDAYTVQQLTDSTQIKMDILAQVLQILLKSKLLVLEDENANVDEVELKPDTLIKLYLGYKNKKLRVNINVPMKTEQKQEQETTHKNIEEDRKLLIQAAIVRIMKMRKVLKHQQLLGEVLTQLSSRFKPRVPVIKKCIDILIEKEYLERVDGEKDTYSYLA
Each line names hits and unclear results; the compound was inactive in the other large screens.

O=C(NNC(=O)c1ccccc1Br)c1ccc(Cl)cc1Cl	none
CC(=O)Oc1ccc(OC(C)=O)c2c1C(=O)C=CC2=O	ROC1-CUL1 inh 99
CCN=C1CC=CC=C(C(=O)/C=C/c2ccc(C#N)cc2)C1=O	none
N#CC1C(=N)N(c2ccccc2C(F)(F)F)C2=C(C(=O)CCC2)C1c1cn(Cc2c(Cl)cccc2Cl)nc1-c1ccccc1 (stereo not given)	none
COc1ccc(CCC(=O)N2CCOC(Cc3cccc(F)c3)C2)cc1 (stereo not given)	none
CCOc1ccc(NC(=S)Nc2ccc3nsnc3c2)cc1	ROC1-CUL1 inh 51
COc1cc2c(cc1NC(=O)c1c(C)nn(-c3ccccc3)c1C)oc1ccccc12	none
COCC(=O)Nc1ccccc1C(=O)O	none
COc1ccccc1C1N[C@H](C(=O)O)CS1 (stereo not given in full)	none
CCN=C1CC=CC=C(C(=O)/C=C/c2ccccc2OCC)C1=O	none
CCOC(=O)C(NC(=O)c1cccc(Cl)c1)(Nc1ccccc1OC)C(F)(F)F (stereo not given)	none
N#C/C(=C\c1ccccc1Cl)c1nn(CCO)c(N)c1C#N	none
NC(N)=N/N=C/C1=NC(=S)NC(=O)C1	none
CN(C)c1ccc(/C=C(\C#N)c2nc3ccccc3s2)cc1[N+](=O)[O-]	none
Cc1ccc(C(=O)Nc2ccc(S(=O)(=O)NC(C)C)cc2)o1	none
CC(C)(C)CN1CCCC2(CCN(C(=O)c3cnccn3)C2)C1 (stereo not given)	none
CCOc1ccc(-c2cn3c(n2)sc2cc(C(=O)NCCCN4CCCCC4)ccc23)cc1	none
Cc1cccc(NC(=O)c2sc3nc(-c4cc5ccc(O)cc5oc4=O)[nH]c(=O)c3c2C)c1	ROC1-CUL1 inh 63.3
COc1ccc2cc(-c3[nH]ncc3CN3CCCCC3CO)ccc2c1 (stereo not given)	none
CN(C)S(=O)(=O)N1CCC(C(=O)Nc2ccccc2F)CC1	none
CCN1CCN(C(=O)c2nn(C)cc2Br)CC1	none
CN1CCN(CC(O)COc2ccc(CNCC(F)(F)F)cc2)CC1 (stereo not given)	none
Cc1ccc(-c2csc(SC3C(=O)N(c4ccccc4)N=C3c3ccccc3)n2)cc1 (stereo not given)	ROC1-CUL1 inh 83.3
O=C1NC(=S)N(c2ccccc2)C(=O)/C1=C\c1ccc(-c2ccc(F)cc2)o1	none
NS(=O)(=O)c1ccc(NC(=O)C(Cc2ccccc2Cl)=NC(=O)c2ccccc2)cc1	none
Cc1c(C)n2c3c(=O)n(C)c(=O)n(C)c3nc2n1-c1cccc(O)c1	none
CN1C(=O)/C(=C/c2ccc(-c3ccc(C(=O)O)cc3)o2)SC1=Nc1ccc(C(=O)O)cc1	ROC1-CUL1 inh 28.5
CCCCN(CCCC)C(=O)C1C=Nc2ccc(S(=O)(=O)Nc3cccc(Cl)c3C)cc2C1=O (stereo not given)	none
Cc1nn(Cc2ccccc2)c(=O)n1C	none
CSC1=N/C(=C\c2ccc(C(=O)O)cc2)C(=O)S1	ROC1-CUL1 inh 49.7
CCOC(=O)c1sc(N2C(=O)C=CC2=O)c(C#N)c1C	ROC1-CUL1 inh 72
C#CCOc1ccccc1C1C2=C(CC(C)(C)CC2=O)N(CCC(=O)O)C2=C1C(=O)CC(C)(C)C2	none
C=CCn1c(CNc2cccc3ccccc23)nnc1SC(C)C(=O)N/N=C/c1ccc(OC)cc1OC (stereo not given)	ROC1-CUL1 inh 42
Cc1cccc2oc3ccccc3c(=O)c12	none
Cc1c(C(=O)O)cccc1-n1c(C)cc(/C=N/Nc2ccc([N+](=O)[O-])cn2)c1C	ROC1-CUL1 inh 82
O=[N+]([O-])c1ccccc1-c1ccc(-c2ccccc2)cc1[N+](=O)[O-]	none
Cc1ccc(OCc2nnc3n2N=C(c2ccc(Cl)cc2)CS3)cc1	none
CN1CCN(C(=O)CN(c2ccc(F)c(F)c2)S(C)(=O)=O)CC1	none
COCCn1cnc2cc(NC(=O)C3CCCCC3)cc(C(=O)NCc3ccc(C)c(F)c3)c21	none
COc1cc2c(cc1OC)Sc1ccc(Cl)cc1C(=O)C2	none
Cc1ccc(-c2cn3c(n2)sc2cc(C(=O)NCCCN4CCCCC4)ccc23)cc1	none
CCOC(=O)C1(Cc2ccc(Cl)cc2)C(=O)Nc2cc(OC)ccc21 (stereo not given)	none
Cc1ccc(NC(=O)CC(C)n2nc(C)c(Br)c2C)cc1Cl (stereo not given)	none
O=C1NC(=S)N(c2cccc(Br)c2)C(=O)/C1=C/c1ccc(O)cc1	none
CSC1=N/C(=C\c2ccc(OC3CCCC3)cc2)C(=O)S1	none
O=C1N=C2SCC3COc4ccc5ccccc5c4C3C2S1 (stereo not given)	none
N#Cc1ccccc1COc1ccc(/C=C2/SC(=Nc3cccc(C(=O)O)c3)NC2=O)cc1	ROC1-CUL1 inh 89
Cc1ccc(N2C(=O)/C(=C\c3ccc(-c4ccc(Cl)c(C(=O)O)c4)o3)C(=O)NC2=S)cc1	ROC1-CUL1 inh 63
CCOC(=O)c1ccc(N2C(=O)c3ccc(C(=O)Nc4ccc(O)cc4C(=O)O)cc3C2=O)cc1	ROC1-CUL1 inh 69.2
Nc1cc(C(F)(F)F)ccc1Sc1ccccc1C(=O)O	none
Cc1ccccc1C1C2=C(CC(c3ccccc3)CC2=O)N(c2cc([N+](=O)[O-])ccc2C)C(=N)C1C#N (stereo not given)	none
C=CCn1c(SCc2c(C)noc2C)nc2scc(-c3ccc(OC)cc3)c2c1=O	none
COc1ccc(N2C(=O)/C(=C/c3cc(C)n(-c4ccc(NC(C)=O)cc4)c3C)C(=O)NC2=S)cc1	none
N=C(CC(=O)/C=C/c1ccco1)C(F)(F)F	none
CCCCOc1cccc(NC(=O)c2sc3nc4c(cc3c2N)CCCCC4)c1	none
O=S(=O)(c1ccccc1)c1nc(Cl)ns1	none
CCCCC1C(=O)N=C2CC(c3ccccc3)CC(=O)C2C1=O (stereo not given)	ROC1-CUL1 inh 27.7
Cc1[nH]nc2c1C(c1ccc3ccccc3c1)C(C#N)C(=N)O2 (stereo not given)	none
COC(=O)c1ccc(/C=C2\SC(=S)N(CO)C2=O)cc1	none
COc1ccc(C(=O)Oc2ccc(C(c3c(C)[nH][nH]c3=O)c3c(C)[nH][nH]c3=O)cc2OC)cc1	none
CN(C)c1c(F)c(F)c2cc3c(C(C)(C)C)nn(C)c3nc2c1F	none
COc1cc2oc(=O)cc(C)c2c(OC)c1OC(C)=O	none
O=C1c2ccccc2N(c2ccccc2)C(=O)C1Sc1ccccc1 (stereo not given)	none
Cn1c(CN2CCCCC2)nc2ccccc21	none
CC(=O)c1c(O)ccc2c1[C@@H]1OC(=O)C[C@@H]1O2	ROC1-CUL1 inh 98
Oc1c(Br)cc(Br)nc1Br	none
CN1c2cccc3cccc(c23)N(C)C1c1cccs1	ROC1-CUL1 inh 78
O=C1C(Cl)=C(N2CCN(S(=O)(=O)c3ccc(F)cc3)CC2)C(=O)c2ccccc21	ROC1-CUL1 inh 63.9
NC(=O)c1cc([N+](=O)[O-])cnc1Nc1cccc(C(F)(F)F)c1	none
CCOC(=O)c1ccc(N2NC(=O)/C(=C/c3ccc(-c4ccc(Br)cc4C(=O)O)o3)C2=O)cc1	ROC1-CUL1 inh 98
CC1N(C)c2cccc3cccc(c23)N1C	none
Cc1ccc(NC(=O)c2ccc3c(c2)C(=O)N(CC(C)C)C3=O)c(C(=O)O)c1	none
O=c1/c(=C/c2ccc(N3CCOCC3)o2)sc2n1C(c1ccc(F)cc1)C1=C(N=2)c2ccccc2CC1 (stereo not given)	none
CC(CCn1cccn1)NC(=O)Cn1ncc(N2CCCC2)cc1=O (stereo not given)	none
CCOC(=O)c1ccc(NC(=O)c2ccc(S(=O)(=O)N3CCCCCC3)cc2)cc1	none
CCCCC(=Nc1ccccc1C)C1C(=O)CC(c2ccccc2)CC1=O (stereo not given)	none
Nc1ccc(S(=O)(=O)N2CCc3ccccc32)cc1	none
CN(C)C(=O)Cc1csc2ccc(Cl)cc12	none
CC12CCC(C(=O)Nc3ccc(Br)cc3)(C1Br)C2(C)C (stereo not given)	none
Cc1oc(-c2cccc(NC(=O)c3ccncc3)c2)nc1CNC(=O)c1c(-c2ccccc2)noc1C	none
O=C(N/N=C/c1ccccc1O)c1ccc([N+](=O)[O-])o1	none
Fc1ccc(/C=C/c2nn3c(-c4ccco4)nnc3s2)cc1	none
CC1(C)CC(=O)/C(=C\c2ccccc2)C(C)(C)N1	ROC1-CUL1 inh 25
CCC(C)c1cc(Cc2cc(C(C)CC)cc(C(=O)O)c2O)c(O)c(C(=O)O)c1 (stereo not given)	ROC1-CUL1 inh 80
NC(=S)C(=Nc1ccccc1)Nc1ccccc1	none
N#C/C(=C\c1ccc([N+](=O)[O-])o1)c1nc(-c2ccc(F)cc2)cs1	none
Cc1ccc(NC(=O)CN2C(=O)S/C(=C\c3ccc(-c4cc(C(=O)O)ccc4Cl)o3)C2=O)cc1C	none

Source: PubChem BioAssay (Pan Lab, Icahn School of Medicine at Mount Sinai)
